IkB signaling: IkB pathway inhibition in ABC-DLBCL cells; ABC-DLBCL IkBa-CBG/CBR dual luciferase ratio, 4 h; response scale: scaled: untreated 0%, proteasome inhibitor 100%; hit rate 0.04% among 110,000; Potency, µM (top dose mostly 57.1 µM), for the others: top-dose IkBa stabilization activation; active means well fitted curve in the direction sought with a large enough effect in the signal ratio, not every such curve was filed as active; inconclusive means small, poorly fitted or top-dose-only effect, or a change in a side signal; the % refers to the signal ratio;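 further: the direction sought is a rising ratio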
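In this assay, an IκBα–CBG68 fusion accumulates when IKK-driven degradation is blocked; native CBR normalizes for cell number. OCI-Ly3 cells were treated 4 h with compound and doxycycline, then green and red light read after Chroma-Glo addition.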
p53ts 32C tox: cytotoxicity in p53ts cells at permissive temperature | AID 924 | hit rate 0.93% among 130,000 | Potency, µM (highest dose often 46.1 µM), for the others: at the top dose activity change, negative = cytotoxicity, usual class: cytotoxic | H1299-p53A138V at 32C, ATP luminescence viability, 24 h;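 further: 0% = DMSO and -100% = full killing by reference compound; nearly all actives have a fitted effect of over 55% in size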
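Cells: H1299 p53ts (A138V), 600/well, pre-incubated 16–30 h at 37C. Cpd up to 46 uM, 24 h, 32C. Readout: ATPlite luminescence, 20 min RT. Normalization: DMSO vs tamoxifen 100 uM. AC50 by Hill equation.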
p53ts 39C tox: p53ts cell cytotoxicity, nonpermissive temperature. H1299-p53A138V viability at 39C, ATP luminescence, 24 h. Potency, µM (top dose mostly 46.1 µM), for inactives: at the highest dose activity change, negative = cell killing, actives largely listed as cytotoxic. hit rate 1.5% among 130,000. AID 902; further: on the % scale 0 is the no-effect control and ±100 the full control effect; nearly all actives have a fitted effect of over 55% in size
Peg3 imprint: inducers of genomic imprint erasure in mouse ES cells | AID 1948 | Potency, µM (series often up to 60.7 µM), for inactives: top-dose activity change, positive = activation, actives largely listed as activators | mouse ES Peg3-LacZ reporter, beta-gal luminescence, 40 h | hit rate 0.02% among 110,000
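Readout: BetaGlo luminescence (5 min, room temp) for LacZ from the normally silent maternal Peg3 allele in female Peg3LacZ-Neo ES cells. Cells 300/well, 40 h, 37C, 5% CO2. Data normalized per plate to negative controls.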
* hit, by the source's call; ? = inconclusive; / = no result shown; [ ] = remark or other dose. Sampled rows, rich in hits. Any-hit rate of the full collection: about 1.7%. Unless noted, the call rests on the fitted dose curve; in most records, active means well fitted curve in the direction sought with a large enough effect; inconclusive means small, poorly fitted or top-dose-only effect, or another doubt; inactive means no such curve, though single readings can be large; an effect the other way counts as inactive or inconclusive. Potency means the concentration at half of the fitted maximal effect.

SMILES	IkB signaling	p53ts 32C tox	p53ts 39C tox	Peg3 imprint
COc1cc(C(=O)OCC(=O)c2cc(C)n(C)c2C)cc(OC)c1OC	2.4%	2.8%	-5.7%	-5.5%
CCOc1ccccc1NC(=O)CSc1nccn1Cc1ccc(F)cc1	-0.7%	-0.4%	-29.2%	-9.8%[10.9 µM]
c1cc2c(cc1C1CCCCC1)c1c3n2CCN[C@H]3CCC1	?	25.1µM*	10µM*	-22.4%
CCCOc1ccc(-c2nnc(-c3ccco3)o2)cc1	2.7%	12.6µM*	?	-78.4%
CCN(CC)CCCC(C)NC(=O)c1ccc(Cc2nc3ccccc3[nH]2)cc1 (centres undefined)	/	8.7%	-4.3%	/
Cc1nn(CCCC(=O)NCCc2ccc(Cl)cc2)c(=O)c2c1sc1ccccc12	2.5%	?	20µM*	-23.0%[10.9 µM]
CCCC(=O)Nc1cccc(-c2nc3cc(C)c(C)cc3o2)c1C	?	2µM*	2.51µM*	-18.8%[10.9 µM]
c1ccc(-c2nc(-c3ccccn3)no2)cc1	/	5.62µM*	7.08µM*	/
Cc1ccc(S(=O)(=O)N2CCN(Cc3ccccc3)CC2)c(C)c1NS(C)(=O)=O	-0.2%	-5.0%	-18.4%	2.6%[10.9 µM]
O=C(COc1ccc(Cl)cc1Cl)NC(=O)N1CCCCC1	2.4%	12.6µM*	?	-5.0%
CCN(c1ncnc2c1cnn2-c1cccc(Cl)c1)C1CCCCC1	-1.4%	?	?	-14.3%[10.9 µM]
O=C(NCc1ccc(Cl)cc1)C1CCCN(c2ncnc3onc(-c4ccc(F)cc4)c23)C1 (centres undefined)	1.0%	-8.7%	2.3%	17.2%[10.9 µM]
CC(CCc1ccccc1)NC(=O)Cn1c(=O)nc(-c2ccccc2F)c2cc(Cl)ccc21 (centres undefined)	?	-22.8%	-8.4%	2.4%[10.9 µM]
CC1CCc2onc(C(=O)N3CCN(c4cccc(Cl)c4)CC3)c2C1 (centres undefined)	?	-0.8%	3.6%	-8.7%[10.9 µM]
C=CCOC(=O)c1sc(NC(=O)c2ccco2)nc1C	6.0%	10µM*	?	-65.7%
Cc1nc(-c2ccccc2)sc1-c1ccc(SCC(=O)Nc2cccc(C(F)(F)F)c2)nn1	0.4%	-9.1%	10µM*	-14.9%[10.9 µM]
O=C1c2[nH]nc(-c3ccc(Br)cc3)c2C(c2cccc(O)c2)N1c1ccc(Cl)cc1 (centres undefined)	?	?	15.8µM*	3.1%[10.9 µM]
COc1ccc(NC(=O)Cn2c(SCc3ccc(F)cc3)nc3cccnc32)c(OC)c1	/	-26.5%	/	/
CC(C)CC1NC(=O)C(CCCN)NC(=O)C(C(C)C)NC(=O)C2CCCN2C(=O)C(Cc2ccccc2)NC(=O)C(CC(C)C)NC(=O)C(CCCN)NC(=O)C(C(C)C)NC(=O)C2CCCN2C(=O)C(Cc2ccccc2)NC1=O (centres undefined)	/	-9.8%	5.01µM*	-29.6%
COc1cc(NS(=O)(=O)c2cc(Br)cc3c2N(C(=O)C2CC2)CC3)cc(OC)c1	1.3%	10µM*	12.6µM*	-24.4%[10.9 µM]
COC(=O)c1ccc2c(=O)n(CCCCCC(=O)N3CCN(c4cc(C)ccc4C)CC3)c(=O)[nH]c2c1	?	15.8µM*	6.31µM*	12.7%[10.9 µM]
Cc1cccc(CS(=O)(=O)c2ncc(Cl)c(C(=O)Nc3nc4ccc(F)cc4s3)n2)c1	?	15.8µM*	10µM*	-35.8%[10.9 µM]
CCc1ccc2c(c1)c(=O)c(C(=O)c1ccccc1)cn2CC(=O)Nc1ccc(C)c(Cl)c1	?	-22.5%	15.8µM*	-28.1%[10.9 µM]
COc1ccc(N2Cc3cccc(C(=O)Nc4ccc(C(C)C)cc4)c3C2=O)cc1	-1.2%	5.01µM*	3.98µM*	-12.0%[10.9 µM]
CCOC(=O)c1ccc(NC(=O)CSc2nc3c(c(=O)n2C)SC(C)C3)cc1 (centres undefined)	-0.6%	7.94µM*	12.6µM*	-17.5%
SMILES	IkB signaling	p53ts 32C tox	p53ts 39C tox	Peg3 imprint
O=C(Nc1ccc(F)cc1)c1ncn(-c2ccccc2)n1	?	?	15.8µM*	-32.3%[10.9 µM]
CC(C)(C)Nc1ncnc2c1cnn2-c1ccccc1	?	7.94µM*	10µM*	-24.2%
Cc1cc(C(=O)COC(=O)CNC(=O)c2ccco2)c(C)n1Cc1ccco1	/	/	16.1%	/
Clc1ccc(-c2nc(-c3ccccn3)no2)cc1Cl	?	5.01µM*	7.94µM*	-65.5%
O=C(Nc1ccc2c(c1)nc1n2CCN(C2CCCCC2)C1)c1ccco1	0.3%	-0.2%	2.4%	-9.4%
C/C(CCN1CCCc2nc(C)c(C)cc21)=N\O[C@@H](C)c1cc(-c2c(C)cc(C)cc2C)no1	/	9.3%[9.22 µM]	2.8%[9.22 µM]	/
COc1ccc2oc(-c3ccc(C)c(NC(=O)c4ccc(-c5ccccc5[N+](=O)[O-])o4)c3)nc2c1	?	-19.8%	10µM*	-9.4%[10.9 µM]
CCCS(=O)(=O)N1CCC(N2CCN(Cc3ccc(F)cc3)C(=O)C2=O)CC1	0.4%	-2.4%	-13.4%	3.2%[10.9 µM]
Cc1c(C(=O)N2CCc3ccccc3C2)sc2nc(-c3ccccc3)cn12	?	-2.2%	-12.0%	-13.0%
COC(=O)C1=C(NC(=O)c2cccc(OC)c2)CCS1	2.3%	-6.0%	-12.1%	-26.4%
COc1cc(/C=C/C(=O)N2C(=O)c3cccc(N)c3C2=O)cc(OC)c1OC	/	/	-17.8%	/
O=C(Nc1ccc2nc(SCC(=O)N3CCc4ccccc43)sc2c1)c1ccc(F)cc1	-2.7%	-18.2%	12.6µM*	-21.2%[10.9 µM]
NCCNC[C@H](O)CO	1.8%[11.4 µM]	5.4%[9.22 µM]	6.6%[9.22 µM]	-9.2%[10.9 µM]
CC(=O)Nc1cc(OC(C)=O)c2nonc2c1OC(C)=O	?	3.16µM*	7.94µM*	-79.8%
CN(C)CCCN1c2ccccc2Sc2ccc3ccccc3c21	1.1%[11.4 µM]	-3.3%[9.22 µM]	-1.2%[9.22 µM]	-16.9%[10.9 µM]
COc1ccc(C(=O)Nc2cccc(OC)c2)cc1	?	10µM*	12.6µM*	-91.7%
CC(=O)Nc1ccc(C(=O)Nc2ccc3c(c2)N(C2CCCC2)C(=O)c2ccccc2S3)cc1	?	?	-13.5%	6.0%[10.9 µM]
CN1CCN(CCCNN)CC1	0.4%[11.4 µM]	0.8%[9.22 µM]	4.9%[9.22 µM]	-5.9%[10.9 µM]
C=CCn1c(-c2ccc(OC)cc2)nc2ccccc21	-0.9%	15.8µM*	?	-40.3%
Cc1ccc(-n2ncc3c(N4CCCCCC4)ncnc32)cc1C	?	10µM*	?	-15.7%[10.9 µM]
CCc1ccc(C(=O)c2cn(CC(=O)Nc3ccc4c(c3)OCO4)c3cc(OC)c(OC)cc3c2=O)cc1	?	2.3%	-11.5%	-8.2%[10.9 µM]
C/C(N=NC(=[SH+])SCc1ccccc1)=C1\C=CC=CN1.[Cl][Cu]	/	/	/	-51.3%[10.9 µM]
COc1ccc(CNC(=O)c2cc(=O)[nH]c3ccc(S(=O)(=O)N4CCCC4)cc23)c(OC)c1	?	5.0%	-13.6%	-8.9%[10.9 µM]
COc1ccc(COC(=O)N/N=C2/C[C@@H](O)[C@@H](O)[C@@H]3[C@@H]4C(=O)N(c5cccc(Oc6ccccc6)c5)C(=O)[C@H]4CC[C@H]23)cc1	/	1.4%[9.22 µM]	-2.6%[9.22 µM]	/
CO[C@@H]1COC(=O)[C@H]2CCCN2C(=O)[C@@H](C)COC(=O)[C@H](COCc2ccccc2)NC(=O)C/C=C\[C@H]1C	/	-0.2%[9.22 µM]	1.0%[9.22 µM]	/
SMILES	IkB signaling	p53ts 32C tox	p53ts 39C tox	Peg3 imprint
CCN(CC)CCn1c(=N)n(CCOc2ccccc2Cl)c2ccccc21	?	?	10µM*	-7.5%[10.9 µM]
CN(C)CCC(=O)[C@@]1(O)CC[C@H]2[C@H]3CC=C4C[C@@H](O)CC[C@]4(C)[C@H]3CC[C@]21C	5.01µM*	9.5%[9.22 µM]	-4.8%[9.22 µM]	-28.2%[10.9 µM]
Cn1c2ccccc2c2c(C(=O)N3CCN(c4cccc(C(F)(F)F)c4)CC3)cn(C3CCCCC3)c(=O)c21	3.0%	23.0%	5.6%	13.2%[10.9 µM]
O=C1C(Cl)=C(NCCN2CCOCC2)C(=O)c2ncccc21	/	3.16µM*	5.01µM*	-82.1%
COc1ccc(-c2nc(CSc3nc4ncccc4[nH]3)c(C)o2)cc1OC	/	-9.2%	/	/
COc1cc(/C=C/C(=O)N2CCCCC2=O)cc(OC)c1OC	/	12.6µM*	12.6µM*	-27.3%
c1ccc2cc(OCc3nc4ccccc4[nH]3)ccc2c1	/	10µM*	12.6µM*	/
Fc1ccc(-n2ncc3c(N4CCCCCC4)ncnc32)cc1	0.2%	?	5.01µM*	-24.4%[10.9 µM]
Cc1ccc(OCCCSc2nc(-c3ccc(C(C)(C)C)cc3)nc3cc(=O)[nH]n23)cc1C	2.1%	?	20µM*	-6.2%[10.9 µM]

Assay outcomes: PubChem BioAssay, National Center for Advancing Translational Sciences (NCATS)
